This is an account of results in ChEMBL document CHEMBL1961873, “Compounds: GSK PKIS; Assays: Nanosyn kinase panel” (2012).

For experiment [1], the target named is T1, Ephrin type-B receptor 2 (Homo sapiens) (UniProt P29323).
T1 sequence (whole entry): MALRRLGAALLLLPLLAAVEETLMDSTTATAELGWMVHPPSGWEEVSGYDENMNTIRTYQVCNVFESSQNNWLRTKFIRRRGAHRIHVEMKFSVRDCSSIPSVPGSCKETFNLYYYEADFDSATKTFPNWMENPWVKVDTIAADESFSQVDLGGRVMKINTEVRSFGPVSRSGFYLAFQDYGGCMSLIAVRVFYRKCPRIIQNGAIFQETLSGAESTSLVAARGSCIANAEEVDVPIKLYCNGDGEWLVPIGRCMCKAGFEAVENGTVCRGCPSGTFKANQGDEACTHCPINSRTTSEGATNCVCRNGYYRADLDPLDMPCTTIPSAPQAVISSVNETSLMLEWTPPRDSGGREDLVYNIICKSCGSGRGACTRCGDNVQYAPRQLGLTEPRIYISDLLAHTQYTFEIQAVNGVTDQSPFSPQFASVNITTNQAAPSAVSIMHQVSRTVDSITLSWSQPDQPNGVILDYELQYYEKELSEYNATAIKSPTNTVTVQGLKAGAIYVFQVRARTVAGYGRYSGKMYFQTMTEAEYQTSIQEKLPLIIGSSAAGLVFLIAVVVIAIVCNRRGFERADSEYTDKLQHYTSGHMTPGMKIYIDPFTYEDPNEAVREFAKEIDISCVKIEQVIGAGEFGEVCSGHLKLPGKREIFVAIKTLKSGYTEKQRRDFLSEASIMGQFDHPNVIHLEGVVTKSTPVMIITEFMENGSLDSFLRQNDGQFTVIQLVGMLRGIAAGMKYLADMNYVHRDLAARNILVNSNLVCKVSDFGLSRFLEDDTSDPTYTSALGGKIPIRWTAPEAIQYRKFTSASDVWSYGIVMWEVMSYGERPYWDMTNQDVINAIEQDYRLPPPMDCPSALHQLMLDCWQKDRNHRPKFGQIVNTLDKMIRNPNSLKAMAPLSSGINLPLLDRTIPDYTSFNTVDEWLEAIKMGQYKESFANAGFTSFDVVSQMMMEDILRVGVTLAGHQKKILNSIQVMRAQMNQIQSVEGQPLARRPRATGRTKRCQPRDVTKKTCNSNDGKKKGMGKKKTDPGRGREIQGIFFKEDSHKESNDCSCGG
As to conditions: at 1 µM.

Experiment [2] concerns the target T2, Ephrin type-B receptor 3 (Homo sapiens) (UniProt P54753).
T2 sequence (whole entry): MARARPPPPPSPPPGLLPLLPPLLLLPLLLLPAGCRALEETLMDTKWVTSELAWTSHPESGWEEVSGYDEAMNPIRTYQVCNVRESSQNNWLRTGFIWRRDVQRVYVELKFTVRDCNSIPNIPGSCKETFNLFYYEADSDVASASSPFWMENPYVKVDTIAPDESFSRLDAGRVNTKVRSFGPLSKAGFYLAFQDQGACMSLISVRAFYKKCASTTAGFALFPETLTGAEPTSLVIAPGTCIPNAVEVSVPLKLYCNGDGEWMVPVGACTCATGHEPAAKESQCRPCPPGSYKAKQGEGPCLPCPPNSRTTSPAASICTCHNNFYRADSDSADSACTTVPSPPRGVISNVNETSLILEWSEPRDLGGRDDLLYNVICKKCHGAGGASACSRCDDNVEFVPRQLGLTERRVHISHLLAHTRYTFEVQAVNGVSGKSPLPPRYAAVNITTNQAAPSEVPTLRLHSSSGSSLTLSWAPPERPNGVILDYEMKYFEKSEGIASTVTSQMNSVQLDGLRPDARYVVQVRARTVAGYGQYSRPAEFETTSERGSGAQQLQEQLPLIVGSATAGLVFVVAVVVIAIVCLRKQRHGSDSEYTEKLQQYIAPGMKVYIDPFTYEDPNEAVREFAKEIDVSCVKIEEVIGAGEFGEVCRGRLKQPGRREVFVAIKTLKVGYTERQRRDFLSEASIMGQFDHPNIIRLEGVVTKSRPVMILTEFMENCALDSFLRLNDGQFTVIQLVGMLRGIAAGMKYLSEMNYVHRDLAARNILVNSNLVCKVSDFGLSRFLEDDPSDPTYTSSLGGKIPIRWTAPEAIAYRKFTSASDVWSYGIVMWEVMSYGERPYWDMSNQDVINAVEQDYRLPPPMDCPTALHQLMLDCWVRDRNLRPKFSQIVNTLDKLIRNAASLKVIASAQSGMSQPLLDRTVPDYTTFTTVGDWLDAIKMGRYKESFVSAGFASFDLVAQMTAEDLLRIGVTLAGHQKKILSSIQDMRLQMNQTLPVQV
As to conditions: at 0.1 µM.

The target in experiment [3] is T2, Ephrin type-B receptor 3 (Homo sapiens). As to conditions: at 1 µM.
Experiment [4] has as its target T3, Ephrin type-B receptor 4 (Homo sapiens) (UniProt P54760).
T3 sequence (whole entry): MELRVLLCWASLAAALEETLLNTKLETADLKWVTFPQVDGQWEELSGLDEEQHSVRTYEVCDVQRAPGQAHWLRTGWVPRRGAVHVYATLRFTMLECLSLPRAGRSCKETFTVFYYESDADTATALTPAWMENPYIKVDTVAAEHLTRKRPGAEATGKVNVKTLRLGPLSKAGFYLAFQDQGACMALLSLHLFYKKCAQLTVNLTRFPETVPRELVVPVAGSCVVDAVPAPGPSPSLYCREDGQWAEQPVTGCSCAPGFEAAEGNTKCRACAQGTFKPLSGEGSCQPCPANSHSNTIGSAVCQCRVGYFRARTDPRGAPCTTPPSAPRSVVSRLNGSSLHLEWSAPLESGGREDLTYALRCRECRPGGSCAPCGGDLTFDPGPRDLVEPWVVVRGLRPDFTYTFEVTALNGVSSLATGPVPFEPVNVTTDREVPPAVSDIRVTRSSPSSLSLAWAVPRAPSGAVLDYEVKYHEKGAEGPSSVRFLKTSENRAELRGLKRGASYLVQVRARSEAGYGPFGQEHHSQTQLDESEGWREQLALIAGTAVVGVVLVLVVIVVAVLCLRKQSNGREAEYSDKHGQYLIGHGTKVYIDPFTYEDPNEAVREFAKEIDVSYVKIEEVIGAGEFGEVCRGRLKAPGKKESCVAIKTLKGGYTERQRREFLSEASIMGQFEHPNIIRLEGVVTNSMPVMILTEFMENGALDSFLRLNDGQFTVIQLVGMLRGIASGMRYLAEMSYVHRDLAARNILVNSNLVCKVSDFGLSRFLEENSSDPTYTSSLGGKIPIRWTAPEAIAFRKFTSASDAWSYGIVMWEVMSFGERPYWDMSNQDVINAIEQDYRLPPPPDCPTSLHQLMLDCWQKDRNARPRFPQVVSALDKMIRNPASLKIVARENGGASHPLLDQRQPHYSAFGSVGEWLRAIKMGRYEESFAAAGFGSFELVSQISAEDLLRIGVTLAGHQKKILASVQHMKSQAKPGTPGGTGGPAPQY
As to conditions: at 0.1 µM.

Experiment [5] deals with T3, Ephrin type-B receptor 4 (Homo sapiens). Particulars: at 1 µM.
Experiment [6] has as its target Receptor tyrosine-protein kinase erbB-2 (Homo sapiens) (UniProt P04626). Particulars: at 0.1 µM.
For experiment [7] the target is unchanged. Particulars: at 1 µM.
Experiment [8] addresses Receptor tyrosine-protein kinase erbB-4 (Homo sapiens) (UniProt Q15303). As to conditions: at 0.1 µM.
The target is the same in experiment [9]. Particulars: at 1 µM.
The target of experiment [10] is Tyrosine-protein kinase Fer (Homo sapiens) (UniProt P16591). Particulars: at 0.1 µM.
The target is the same in experiment [11]. Particulars: at 1 µM.
Experiment [12] concerns the target Tyrosine-protein kinase Fes/Fps (Homo sapiens) (UniProt P07332). As to conditions: at 0.1 µM.
For experiment [13] the target is unchanged. As to conditions: at 1 µM.
The target of experiment [14] is Fibroblast growth factor receptor 1 (Homo sapiens) (UniProt P11362). Particulars: at 0.1 µM.
Experiment [15] has the same target. Particulars: at 1 µM.
The target in experiment [16] is Fibroblast growth factor receptor 2 (Homo sapiens) (UniProt P21802). Particulars: at 0.1 µM.
Experiment [17] has the same target. As to conditions: at 1 µM.
Experiment [18] deals with Fibroblast growth factor receptor 3 (Homo sapiens) (UniProt P22607). Particulars: at 0.1 µM.
The target is the same in experiment [19]. As to conditions: at 1 µM.
The target of experiment [20] is Fibroblast growth factor receptor 4 (Homo sapiens) (UniProt P22455). As to conditions: at 0.1 µM.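 Also: values are mean percent inhibition of FGFR4.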
Fibroblast growth factor receptor 4 (Homo sapiens), sequence (P22455 22-802 limits assumed): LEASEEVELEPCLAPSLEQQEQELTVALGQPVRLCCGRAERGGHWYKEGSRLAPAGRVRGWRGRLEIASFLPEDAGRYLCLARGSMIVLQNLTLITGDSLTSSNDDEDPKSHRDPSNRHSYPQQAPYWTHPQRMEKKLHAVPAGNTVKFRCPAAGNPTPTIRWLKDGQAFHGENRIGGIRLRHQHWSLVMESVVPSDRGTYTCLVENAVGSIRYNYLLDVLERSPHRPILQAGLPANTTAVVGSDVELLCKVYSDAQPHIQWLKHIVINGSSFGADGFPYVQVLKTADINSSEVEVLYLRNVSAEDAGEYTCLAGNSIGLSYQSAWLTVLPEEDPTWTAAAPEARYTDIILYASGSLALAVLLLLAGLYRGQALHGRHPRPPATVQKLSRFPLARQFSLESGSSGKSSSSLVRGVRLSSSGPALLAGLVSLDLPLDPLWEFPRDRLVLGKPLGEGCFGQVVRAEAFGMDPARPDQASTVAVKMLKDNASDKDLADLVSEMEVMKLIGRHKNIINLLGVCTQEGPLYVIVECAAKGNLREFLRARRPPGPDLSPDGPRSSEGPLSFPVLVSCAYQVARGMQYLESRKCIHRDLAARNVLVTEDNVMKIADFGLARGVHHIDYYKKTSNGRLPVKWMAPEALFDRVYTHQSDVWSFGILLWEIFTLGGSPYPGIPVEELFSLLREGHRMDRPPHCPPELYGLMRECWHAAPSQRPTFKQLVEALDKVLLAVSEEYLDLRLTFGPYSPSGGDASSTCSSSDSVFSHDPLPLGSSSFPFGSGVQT

Receptor tyrosine-protein kinase erbB-4 (Homo sapiens), sequence (Q15303 whole entry): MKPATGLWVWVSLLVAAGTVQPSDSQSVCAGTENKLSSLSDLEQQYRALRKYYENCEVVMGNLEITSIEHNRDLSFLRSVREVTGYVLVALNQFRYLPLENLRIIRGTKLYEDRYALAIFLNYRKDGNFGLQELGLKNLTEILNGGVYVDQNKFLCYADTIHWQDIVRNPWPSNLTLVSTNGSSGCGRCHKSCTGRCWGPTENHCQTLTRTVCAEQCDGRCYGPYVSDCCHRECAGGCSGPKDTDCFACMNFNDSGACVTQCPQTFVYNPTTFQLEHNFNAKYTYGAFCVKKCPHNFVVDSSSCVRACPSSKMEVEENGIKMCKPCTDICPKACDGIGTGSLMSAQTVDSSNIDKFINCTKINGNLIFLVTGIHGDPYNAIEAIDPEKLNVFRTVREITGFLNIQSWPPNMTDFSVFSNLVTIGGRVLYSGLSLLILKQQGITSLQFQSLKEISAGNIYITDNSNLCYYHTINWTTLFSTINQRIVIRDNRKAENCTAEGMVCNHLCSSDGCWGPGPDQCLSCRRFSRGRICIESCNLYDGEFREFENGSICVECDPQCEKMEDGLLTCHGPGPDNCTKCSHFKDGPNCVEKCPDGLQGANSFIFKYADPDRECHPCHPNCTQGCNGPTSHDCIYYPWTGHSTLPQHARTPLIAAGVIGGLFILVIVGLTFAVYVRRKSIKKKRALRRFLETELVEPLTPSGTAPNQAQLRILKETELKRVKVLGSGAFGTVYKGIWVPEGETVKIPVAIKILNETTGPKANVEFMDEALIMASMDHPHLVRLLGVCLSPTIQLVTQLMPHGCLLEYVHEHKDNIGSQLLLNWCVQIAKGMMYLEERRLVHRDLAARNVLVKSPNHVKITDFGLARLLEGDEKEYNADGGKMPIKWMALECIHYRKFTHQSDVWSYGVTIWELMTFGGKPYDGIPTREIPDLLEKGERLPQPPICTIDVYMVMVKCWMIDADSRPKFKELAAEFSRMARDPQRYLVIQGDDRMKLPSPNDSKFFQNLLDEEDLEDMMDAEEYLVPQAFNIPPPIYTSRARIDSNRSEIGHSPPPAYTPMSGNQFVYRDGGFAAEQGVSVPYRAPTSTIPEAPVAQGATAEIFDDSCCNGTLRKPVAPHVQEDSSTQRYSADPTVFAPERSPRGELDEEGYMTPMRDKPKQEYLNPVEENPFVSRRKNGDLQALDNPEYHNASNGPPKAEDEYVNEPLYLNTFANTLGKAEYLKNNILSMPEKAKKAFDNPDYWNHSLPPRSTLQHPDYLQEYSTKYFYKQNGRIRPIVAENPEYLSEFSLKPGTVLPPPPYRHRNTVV
Tyrosine-protein kinase Fer (Homo sapiens), sequence (P16591 whole entry, looked up): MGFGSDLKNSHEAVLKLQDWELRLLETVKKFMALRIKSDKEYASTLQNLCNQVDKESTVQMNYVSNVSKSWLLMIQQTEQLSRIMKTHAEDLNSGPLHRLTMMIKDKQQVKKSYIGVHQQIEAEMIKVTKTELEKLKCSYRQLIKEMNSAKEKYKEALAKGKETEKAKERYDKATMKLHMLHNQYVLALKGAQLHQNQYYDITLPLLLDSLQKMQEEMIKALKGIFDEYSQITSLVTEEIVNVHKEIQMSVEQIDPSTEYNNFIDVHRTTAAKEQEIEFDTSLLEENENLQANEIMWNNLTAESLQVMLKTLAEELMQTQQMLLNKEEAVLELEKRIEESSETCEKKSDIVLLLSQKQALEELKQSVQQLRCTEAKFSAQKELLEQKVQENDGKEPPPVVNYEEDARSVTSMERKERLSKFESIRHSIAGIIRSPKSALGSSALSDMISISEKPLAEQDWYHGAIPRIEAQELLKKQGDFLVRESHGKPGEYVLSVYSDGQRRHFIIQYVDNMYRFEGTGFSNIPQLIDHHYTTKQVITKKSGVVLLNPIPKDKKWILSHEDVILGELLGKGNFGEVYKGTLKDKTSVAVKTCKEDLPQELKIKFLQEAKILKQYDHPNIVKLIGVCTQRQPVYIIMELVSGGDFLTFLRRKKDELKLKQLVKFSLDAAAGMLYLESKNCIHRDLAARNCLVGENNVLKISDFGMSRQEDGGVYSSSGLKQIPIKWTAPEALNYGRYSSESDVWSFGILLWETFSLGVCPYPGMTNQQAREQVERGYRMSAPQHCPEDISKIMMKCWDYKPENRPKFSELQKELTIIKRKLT
Tyrosine-protein kinase Fes/Fps (Homo sapiens), sequence (P07332 whole entry): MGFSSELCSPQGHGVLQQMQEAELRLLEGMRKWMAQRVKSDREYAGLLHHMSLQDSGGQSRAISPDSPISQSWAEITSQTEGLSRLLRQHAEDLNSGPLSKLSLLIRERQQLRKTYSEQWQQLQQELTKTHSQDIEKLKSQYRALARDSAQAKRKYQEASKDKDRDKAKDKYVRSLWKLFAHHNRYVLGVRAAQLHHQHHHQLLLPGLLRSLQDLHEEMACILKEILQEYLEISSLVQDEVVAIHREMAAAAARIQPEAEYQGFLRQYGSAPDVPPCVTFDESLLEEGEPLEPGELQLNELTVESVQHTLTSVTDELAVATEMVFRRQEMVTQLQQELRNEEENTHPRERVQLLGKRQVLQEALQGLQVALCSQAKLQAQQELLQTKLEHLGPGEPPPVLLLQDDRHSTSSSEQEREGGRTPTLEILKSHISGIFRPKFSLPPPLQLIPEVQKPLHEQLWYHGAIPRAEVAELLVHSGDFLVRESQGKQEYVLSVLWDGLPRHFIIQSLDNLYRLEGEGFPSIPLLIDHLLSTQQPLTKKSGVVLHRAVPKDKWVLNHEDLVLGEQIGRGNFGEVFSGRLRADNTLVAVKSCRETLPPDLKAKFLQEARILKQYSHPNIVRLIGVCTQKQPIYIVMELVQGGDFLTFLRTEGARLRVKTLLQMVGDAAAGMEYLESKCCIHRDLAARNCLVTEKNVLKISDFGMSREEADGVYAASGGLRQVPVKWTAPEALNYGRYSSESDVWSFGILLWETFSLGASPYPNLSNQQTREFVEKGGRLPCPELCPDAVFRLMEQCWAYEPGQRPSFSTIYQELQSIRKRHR
Fibroblast growth factor receptor 2 (Homo sapiens), sequence (P21802 22-821 limits assumed): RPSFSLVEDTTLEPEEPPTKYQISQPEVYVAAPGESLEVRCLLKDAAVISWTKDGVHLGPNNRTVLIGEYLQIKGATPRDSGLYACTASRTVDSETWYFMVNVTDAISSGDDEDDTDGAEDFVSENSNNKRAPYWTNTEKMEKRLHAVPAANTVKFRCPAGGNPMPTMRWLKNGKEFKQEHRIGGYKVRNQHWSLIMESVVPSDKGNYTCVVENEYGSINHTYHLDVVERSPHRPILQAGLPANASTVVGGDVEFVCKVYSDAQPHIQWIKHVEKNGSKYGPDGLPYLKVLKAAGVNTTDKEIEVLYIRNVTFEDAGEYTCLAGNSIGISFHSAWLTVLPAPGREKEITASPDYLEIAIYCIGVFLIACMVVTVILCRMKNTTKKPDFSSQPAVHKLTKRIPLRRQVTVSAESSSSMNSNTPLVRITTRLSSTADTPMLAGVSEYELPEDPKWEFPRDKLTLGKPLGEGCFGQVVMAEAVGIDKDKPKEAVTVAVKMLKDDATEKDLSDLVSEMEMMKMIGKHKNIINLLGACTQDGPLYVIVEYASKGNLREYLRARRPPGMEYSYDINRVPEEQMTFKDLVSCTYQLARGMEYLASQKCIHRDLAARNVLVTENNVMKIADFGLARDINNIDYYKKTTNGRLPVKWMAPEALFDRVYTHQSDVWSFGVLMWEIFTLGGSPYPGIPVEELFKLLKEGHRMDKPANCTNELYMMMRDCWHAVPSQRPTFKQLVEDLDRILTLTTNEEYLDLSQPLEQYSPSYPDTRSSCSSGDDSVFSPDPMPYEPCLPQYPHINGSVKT

In the case of `COc1ccccc1-c1cc(/C=C2\C(=O)Nc3ncc(Br)cc32)cc(Br)c1O`, the inhibition in experiment [1] amounted to 7.78%; in experiment [2], 8.03%; in experiment [3], 5.59%; in [4], 1.76%; in [5], 4.26%; in experiment [6], 1.14%. In addition, the inhibition in [7] was -4.15%; in experiment [8], 11.2%; in experiment [9] it was 17.7%; in experiment [10], 1.71%; in experiment [11] it was 9.31%; in experiment [12], 3.24%. The inhibition in experiment [13] came to 4.41%; in [14], 3.85%; in experiment [15], 14%; in experiment [16], 6.66%; in experiment [17] it was 18%; in [18] it was 8.55%. In addition, the inhibition in experiment [19] is 14%; in [20] it was -0.86%.
With `CC1=C(C(=O)Nc2ccc3[nH]nc(C)c3c2)C(c2ccc(C(F)(F)F)cc2)CC(=O)N1` (stereo not given), the inhibition in [1] was determined as 3.69%; in experiment [2] it was 5.28%; in [3], 2.84%; in experiment [4], 1.98%; in experiment [5], 4.06%; in experiment [6], 0.35%. For the same molecule, the inhibition in experiment [7] came to 0.13%; in experiment [8] it was 9.2%; in experiment [9], 16%; in experiment [10], 1.26%; in experiment [11], 3.02%; in experiment [12], 1.58%. Besides, the inhibition in [13] was 2.34%; in experiment [14], -0.57%; in experiment [15], 9.3%; in experiment [16], 4.48%; in experiment [17], 13.4%; in experiment [18] it was 5.62%. Also, the inhibition in [19] is 8.47%; in experiment [20] it was -0.06%.
For `O=C(O[C@H]1CN[C@H](C#Cc2cc3ncnc(Nc4ccc5c(ccn5Cc5cc(F)ccc5F)c4)c3s2)C1)N1CCOCC1`, the inhibition came out at 4.17% in experiment [1]; 6.61% in experiment [2]; 5.15% in experiment [3]; 2.46% in [4]; 3.04% in experiment [5]; 9.01% in experiment [6]. Also, the inhibition in [7] is 40.9%; in experiment [8] it was 86.9%; in [9] it was 86.3%; in [10], 1.31%; in experiment [11], 5.55%; in [12], 3.3%. For the same molecule, the inhibition was 3.52% in experiment [13]; -0.06% in experiment [14]; 2.23% in experiment [15]; 3.95% in [16]; 4.22% in experiment [17]; 5.33% in experiment [18]. Moreover, the results for the inhibition in [19] and in experiment [20] were 3.1% and -1.92%, respectively.
